# Most compounds without a hit are left out; they make up all but 6.9% or so of the library.
# BAZ2B inh: qHTS Assay for Inhibitors of BAZ2B. Bromodomain adjacent to zinc finger domain protein 2B (Homo sapiens), Q9UIF8. AlphaScreen BAZ2B-H3K14Ac peptide displacement. Potency, µM (top dose mostly 114 µM), without a hit: at the highest dose activity change, negative = inhibition, hits mostly inhibitors. actives 4.4% (n = 360,000); also: % is scaled to controls: 0 for no effect and ±100 for the full control effect; nearly all actives have a fitted effect of over 60% in size
# Target sequence (Q9UIF8 whole entry, looked up, the tested form may be a part): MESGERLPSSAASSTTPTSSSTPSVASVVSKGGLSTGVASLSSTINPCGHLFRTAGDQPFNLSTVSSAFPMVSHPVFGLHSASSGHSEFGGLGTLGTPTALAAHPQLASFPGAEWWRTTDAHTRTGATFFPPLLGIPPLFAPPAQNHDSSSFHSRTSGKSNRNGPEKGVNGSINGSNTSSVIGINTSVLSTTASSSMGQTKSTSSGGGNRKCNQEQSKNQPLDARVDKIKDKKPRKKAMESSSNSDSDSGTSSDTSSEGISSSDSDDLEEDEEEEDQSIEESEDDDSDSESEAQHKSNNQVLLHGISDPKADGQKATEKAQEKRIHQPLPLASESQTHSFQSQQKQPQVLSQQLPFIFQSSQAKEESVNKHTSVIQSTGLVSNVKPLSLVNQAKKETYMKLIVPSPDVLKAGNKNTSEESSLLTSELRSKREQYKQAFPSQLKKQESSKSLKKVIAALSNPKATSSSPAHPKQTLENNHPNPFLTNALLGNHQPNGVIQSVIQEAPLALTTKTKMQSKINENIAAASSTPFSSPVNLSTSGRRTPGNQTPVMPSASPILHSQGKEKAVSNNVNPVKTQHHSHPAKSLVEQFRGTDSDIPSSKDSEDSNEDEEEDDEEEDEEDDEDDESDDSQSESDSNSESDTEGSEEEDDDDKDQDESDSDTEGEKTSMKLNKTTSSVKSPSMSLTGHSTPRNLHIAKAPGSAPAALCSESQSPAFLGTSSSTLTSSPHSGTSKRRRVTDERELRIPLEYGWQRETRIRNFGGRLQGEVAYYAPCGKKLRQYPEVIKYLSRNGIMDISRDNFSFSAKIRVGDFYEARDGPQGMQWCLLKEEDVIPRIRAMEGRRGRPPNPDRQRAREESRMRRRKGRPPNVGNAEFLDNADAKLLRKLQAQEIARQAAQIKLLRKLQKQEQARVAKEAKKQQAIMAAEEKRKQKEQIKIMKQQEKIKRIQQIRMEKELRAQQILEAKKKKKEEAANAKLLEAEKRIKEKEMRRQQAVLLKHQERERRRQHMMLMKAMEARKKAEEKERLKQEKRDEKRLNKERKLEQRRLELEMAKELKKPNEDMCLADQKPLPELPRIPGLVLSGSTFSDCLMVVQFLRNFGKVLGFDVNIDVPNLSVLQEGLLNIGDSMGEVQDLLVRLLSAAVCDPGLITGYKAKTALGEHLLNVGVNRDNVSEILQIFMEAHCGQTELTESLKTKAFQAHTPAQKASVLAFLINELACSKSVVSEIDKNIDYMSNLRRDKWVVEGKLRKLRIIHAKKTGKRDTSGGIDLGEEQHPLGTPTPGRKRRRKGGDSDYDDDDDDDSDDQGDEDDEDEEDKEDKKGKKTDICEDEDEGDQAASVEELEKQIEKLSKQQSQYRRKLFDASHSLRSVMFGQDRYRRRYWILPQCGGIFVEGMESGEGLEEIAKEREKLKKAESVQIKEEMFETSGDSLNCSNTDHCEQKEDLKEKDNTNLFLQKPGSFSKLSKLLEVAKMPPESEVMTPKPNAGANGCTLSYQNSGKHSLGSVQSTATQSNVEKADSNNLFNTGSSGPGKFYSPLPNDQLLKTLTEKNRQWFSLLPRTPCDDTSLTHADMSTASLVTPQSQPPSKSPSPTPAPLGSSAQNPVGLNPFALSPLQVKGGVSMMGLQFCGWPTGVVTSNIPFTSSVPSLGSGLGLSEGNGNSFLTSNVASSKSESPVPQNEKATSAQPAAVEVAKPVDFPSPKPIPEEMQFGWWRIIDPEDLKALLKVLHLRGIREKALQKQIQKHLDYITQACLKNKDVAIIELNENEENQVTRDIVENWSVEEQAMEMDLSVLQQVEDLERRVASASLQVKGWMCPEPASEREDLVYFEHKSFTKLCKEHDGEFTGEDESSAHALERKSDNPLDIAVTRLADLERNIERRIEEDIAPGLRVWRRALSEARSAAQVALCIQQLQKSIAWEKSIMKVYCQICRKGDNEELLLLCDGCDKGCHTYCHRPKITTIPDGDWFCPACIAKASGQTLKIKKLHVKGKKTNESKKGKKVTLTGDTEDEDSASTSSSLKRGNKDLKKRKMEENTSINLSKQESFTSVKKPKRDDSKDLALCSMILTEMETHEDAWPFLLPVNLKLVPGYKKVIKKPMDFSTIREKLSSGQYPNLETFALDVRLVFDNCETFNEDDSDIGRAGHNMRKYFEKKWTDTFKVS
#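 Compounds, titrated to a top concentration of 110 uM, were incubated 30 min at room temperature with preformed BAZ2B/acetyl-K14 H3 peptide complex (50 nM each). Proximity signal was measured by AlphaScreen after 20 min with beads.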
# PLK1 PBD inh: qHTS for Inhibitors of PLK1-PDB (polo-like kinase 1 - polo-box domain): Primary Screen | Plk1 PBD binding of FITC phosphopeptide, fluorescence polarization | Potency, µM, without a hit: max response, negative = inhibition, most hits filed as inhibitors | AID 720504, 2013 | actives 2.8% (n = 360,000) | Serine/threonine-protein kinase PLK1 (Homo sapiens), P53350; also: series mostly up to about 57 µM; % is scaled to controls: 0 for no effect and ±100 for the full control effect; nearly all actives have a fitted effect of over 65% in size
# VDR inhibitor: Inhibitors of the vitamin D receptor (VDR): qHTS; Vitamin D3 receptor (Homo sapiens), P11473; Potency, µM, inactives show max response, negative = inhibition, actives largely listed as inhibitors; actives 0.93% (n = 400,000); VDR-SRC2-3 peptide fluorescence polarization, 2 h; also: % is scaled to controls: 0 for no effect and ±100 for the full control effect
#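 Two reagent solutions held at 4 deg C in the dark were dispensed, compounds pinned at 23 nl, and the mixture incubated 2 h at room temperature. Read-out: fluorescence polarization of VDR–SRC2-3 peptide binding.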
# JMJD2A Tudor: qHTS Assay for Inhibitors of JMJD2A-Tudor Domain. Lysine-specific demethylase 4A (Homo sapiens), O75164. AlphaScreen JMJD2A-Tudor / H3K4me3 peptide binding. Potency, µM (titrated, usually from 114 µM), for inactives: at the highest dose activity change, negative = inhibition, actives largely listed as inhibitors. actives 4.4% (n = 390,000). AID 504339, 2011; also: % is scaled to controls: 0 for no effect and ±100 for the full control effect; nearly all actives have a fitted effect of over 50% in size
# HP1b binding inh: HTS for Inhibitors of HP1-beta Chromodomain Interactions with Methylated Histone Tails; Chromobox protein homolog 1 (Homo sapiens), P83916; AlphaScreen HP1-beta / biotin-H3K9me3 peptide binding; Potency, µM (highest dose often 114 µM), for the others: top-dose activity change, negative = inhibition, most hits filed as inhibitors; actives 0.56% (n = 390,000); AID 540317, 2011; also: nearly all actives have a fitted effect of over 70% in size
#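 AlphaScreen: HP1-beta (50 nM) preformed 30 min with biotin-H3(1-18)K9me3 peptide (50 nM) in PBS pH 7.4, 0.01% Tween-20. Compound added for 30 min at RT, then streptavidin donor/nickel chelate acceptor beads (10 ug/mL) for 30 min.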
# L3MBTL1 inh: qHTS Assay for the Inhibitors of L3MBTL1; AlphaScreen L3MBTL1–H3K9me1 peptide binding; Lethal(3)malignant brain tumor-like protein 1 (Homo sapiens), Q9Y468; actives 0.66% (n = 230,000); AID 485360, 2010; Potency, µM (highest dose often 57.1 µM), for inactives: at the highest dose activity, negative = inhibition, actives largely listed as inhibitors; also: % is scaled to controls: 0 for no effect and ±100 for the full control effect; nearly all actives have a fitted effect of over 60% in size
#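 AlphaScreen assay: L3MBTL1 (50 nM final) was preincubated 30 min at room temperature with biotinylated H3(1-15)K9me1 peptide (75 nM final), then 30 min with library compounds; streptavidin donor and nickel chelate acceptor beads (10 ug/mL final) added, 30 min dark.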
# VDR inh confirm: qHTS for Inhibitors of the vitamin D receptor (VDR): Hit Validation in Primary Screen; VDR-coactivator inhibition assay, qHTS confirmation; shares compounds with VDR inhibitor; Potency, µM, actives largely listed as inhibitors; actives 89% (n = 840)
# VDR FP fluor: qHTS for Inhibitors of the vitamin D receptor (VDR): Hit Validation using a Fluorescein Assay; shares compounds with VDR inhibitor; VDR-coactivator binding, fluorescein fluorescence polarization; actives 48% (n = 840); Potency, µM (titrated, usually from 57.1 µM), for inactives: top-dose activity change, negative = inhibition, usual class: inhibitors
# VDR bla: qHTS for Inhibitors of the vitamin D receptor (VDR): Hit Validation using a Beta-Lactamase Assay; shares compounds with VDR inhibitor; VDR beta-lactamase reporter cells, FRET ratio; cells co-treated with VDR agonist LG190178; Potency, µM (titrated, usually from 46.1 µM), without a hit: at the highest dose activity change, negative = inhibition, hits mostly inhibitors; actives 23% (n = 840); AID 602202, 2012; also: % is scaled to controls: 0 for no effect and ±100 for the full control effect
# VDR viability: qHTS for Inhibitors of the vitamin D receptor (VDR): Hit Validation using a Cytotoxicity Assay; Potency, µM (doses to about 48.3 µM), for the others: at the top dose activity change, negative = cytotoxicity, actives largely listed as cytotoxic; AID 602204, 2012; shares compounds with VDR inhibitor; cytotoxicity counter-screen, cell viability, qHTS; actives 18% (n = 840);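 also: plate controls were DMSO for no effect and high-concentration cycloheximide for full effect; nearly all actives have a fitted effect of over 75% in size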
# * hit, by the source's call; ? = inconclusive; . = not tested or not shown; [ ] = dose if it differs, or a comment. Calls follow the shape of the dose curve; as a rule, active = well fitted curve in the direction sought with a large enough effect; inconclusive = small, poorly fitted or top-dose-only effect, or another doubt; inactive = no such curve, though single readings can be large; an effect the other way counts as inactive or inconclusive. Potency is read from the fitted curve at half-maximal effect.
SMILES,BAZ2B inh,PLK1 PBD inh,VDR inhibitor,JMJD2A Tudor,HP1b binding inh,L3MBTL1 inh,VDR inh confirm,VDR FP fluor,VDR bla,VDR viability
CCCCOc1ccc(Cn2c(=O)oc3ccccc32)cc1,-7.9%,-14.1%,-1.4%,-5.3%,83.9%,.,.,.,.,.
O=c1c2ccccc2nc(/C=C\c2ccccc2[N+](=O)[O-])n1-c1ccccc1O,?,1.9%,-4.4%,?,?,?,.,.,.,.
CCOC(=O)c1c(NS(=O)(=O)c2ccccc2)n(CCCOC)c2nc3ccccc3nc12,-5.4%,-24.9%,?,-29.1%,27.6%,4.5%,2.51*,2.24µM*,-8.2%,24.0%
O=C(/C=C/c1ccc2c(c1)OCO2)c1c(O)n(CCC2=CCCCC2)c(=O)[nH]c1=O,9.5%,?,?,-11.1%,14.2%,-0.3%,5.62*,?,20.6µM*,-5.3%
O=C1CN=C(c2ccccc2)c2cc(Cl)ccc2N1Cc1ccc(Cl)cc1,-1.7%,.,-3.1%,-17.2%,7.9%,.,.,.,.,.
O=C1NC(=O)N(Cc2ccc(F)cc2)C(=O)/C1=C/c1cccs1,79.4µM*,0.752µM*,50.1µM*,-29.3%,26.7%,.,11.9*,?,-12.4%,-37.6%
Cc1cnn(-c2cc(Oc3ccccc3)ncn2)c1,-0.1%,-7.7%,13.8%,38.2%,89.4%,18.3%,.,.,.,.
Cc1ccccc1N1C(=O)NC(=O)/C(=C\c2cnn(-c3ccccc3)c2)C1=O,5.7%,4.74µM*,50.1µM*,-28.8%,33.8%,-16.9%,10.6*,?,-4.0%,3.9%
CC/C=C\C[C@@H](/C=C/C=C\C/C=C\C/C=C\CCCC(=O)O)OO,.,.,4.0%,.,.,.,.,.,.,.
O=C(NCc1ccccc1)c1cccn(Cc2cccc(Cl)c2)c1=O,12.5%,-5.2%,-24.0%,3.3%,51.0%,.,.,.,.,.
O=S(=O)(/C(=C\c1ccc(C(F)(F)F)cc1)c1nc2ccccc2[nH]1)c1ccccc1,.,-20.3%,14.1µM*,-24.1%,27.9%,.,2.67*,?,5.17µM*,?
CCCCn1c(O)c(C(=O)/C=C/c2ccc3c(c2)OCO3)c(=O)[nH]c1=O,5.0%,-16.4%,?,-10.0%,24.8%,.,10.6*,?,?,17.8%
O=C1NC(=S)NC(=O)C1=Cc1ccc(OCC(=O)N2CCCC2)cc1,?,15µM*,44.7µM*,44.7µM*,?,.,13.4*,14.1µM*,20.8%,12.5%
CN1CCC(O)(c2cccs2)C(C(=O)c2cccs2)C1 (configuration not stated),-17.8%,26.7µM*,?,-17.6%,6.2%,1.5%,20*,25.1µM*,?,?
CC1CC[C@]2(NC1)OC1CC3C4CC=C5CC(O)CC[C@@]5(C)C4CC[C@]3(C)C1C2C (some centres not stated),.,.,9.4%,.,.,.,.,.,.,.
COCCCn1c(N)c(C(=O)OCCOC)c2nc3ccccc3nc21,-20.8%,-9.9%,-2.6%,-19.9%[11.4 µM],48.6%,.,.,.,.,.
C=CCN1C(=O)/C(=C/c2ccc(Br)s2)C(=O)NC1=S,56.2µM*,1.34µM*,20µM*,44.7µM*,-13.4%,-9.6%,4.23*,39.0%,?,-27.6%
CCCCC(=O)N/N=C/c1c(O)n(CC)c(=S)[nH]c1=O,?,1.7%,-19.1%,?,54.7%,-2.9%,.,.,.,.
CN1CCc2cc(O)cc3c2C1Cc1ccc(O)c(O)c1-3 (configuration not stated),.,.,-20.2%,.,.,.,.,.,.,.
O=[N+]([O-])/C=C/c1cn(Cc2ccc(Cl)cc2)c2ccccc12,-6.8%,-25.3%,25.1µM*,-26.0%,8.5%,-5.2%,10.6*,?,?,?
CN1CC[C@@H]2CN3CCc4cccc(c43)[C@H]2C1,.,.,-21.7%,.,.,.,.,.,.,.
CN1C(=O)/C(=C/c2ccc(Cl)s2)C(=O)NC1=S,-38.2%,1.5µM*,20µM*,25.1µM*,7.1%,4.4%,6.7*,?,?,-11.3%
O[C@@H]1[C@H](O)[C@H]2[C@@H](O)CCN2C[C@@H]1O,.,.,25.6%,.,.,.,.,.,.,.
O=C1C(=O)c2ccccc2-c2ccccc21,?,-20.0%,10µM*,-26.2%,19.8%,.,5.97*,3.16µM*,3.66µM*,1.78µM*

# Bioassay records deposited in PubChem BioAssay by National Center for Advancing Translational Sciences (NCATS).
